# Data taken from PubChem BioAssay (NCATS).
# “And” between values parts separate entries of the source, which are not always exact repeats. Identical values can stand only once. Records with an inconclusive call do not appear. A number with no mark means an inactive call. The source made the active and inactive calls. Calls follow the shape of the dose curve; as a rule, active = well fitted curve in the direction sought with a large enough effect; inconclusive = small, poorly fitted or top-dose-only effect, or another doubt; inactive = no such curve, though single readings can be large; an effect the other way counts as inactive or inconclusive.
# How the values were obtained:
# [1] = target: Cellular tumor antigen p53 (Homo sapiens) (UniProt P04637); test: Primary qHTS for small molecule compounds that upregulate eGFP-tagged delta133p53alpha (in N-terminal) cells. (AID 2060322); settings: NCI-H358 eGFP-delta133p53alpha fluorescence, 24 h; activation: active compounds read high; also: nearly all actives have a fitted effect of over 75% in size;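 as to activation: cells pre-induced with doxycycline then dosed without doxycycline; series mostly up to about 56 µM; 0% = DMSO vehicle and 100% = reference activator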
# How it was run: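 NCI-H358 cells pre-induced 24 h with 10 ng/ml doxycycline for eGFP-delta133p53alpha, plated dox-free and exposed 24 h at 37C to titrated compounds. Fixed, Hoechst-stained; gated GFP peak intensity by laser scanning cytometry, normalized to DMSO (0%) and 57.5 uM 5-azacytidine (100%).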
# [2] = BET inhibitor-based combinations targeting novel dependencies in MECOM-rearranged (r) AML: SET-2 cell line (AID 2202231); settings: SET-2 AML cells viability, CellTiter-Glo luminescence, 48 h; viability: active compounds read low, concentration not given here; also: nearly all actives have a fitted effect of over 35% in size;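 as to viability: plate controls were DMSO treated cells for no effect and wells without cells for full effect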
# How it was run: (§1)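 Readout: CellTiter-Glo luminescence. Exposure: 48 h, 11 concentrations, 500 cells/well. Metric: AUC and within-line Z-AUC after DMSO/empty-well normalization.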
# [3] = BET inhibitor-based combinations targeting novel dependencies in MECOM-rearranged (r) AML: OCI-AML3 cell line (AID 2202232); settings: Potency: OCI-AML3 viability; also: nearly all actives have a fitted effect of over 35% in size
# How it was run: as §1
# [4] = BET inhibitor-based combinations targeting novel dependencies in MECOM-rearranged (r) AML: MV-4-11 cell line (AID 2202233); also: nearly all actives have a fitted effect of over 45% in size
# How it was run: (§2)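 Seeding density was 500 cells/well, and drug exposure lasted 48 hr under standard culture conditions. Read-out used CellTiter-Glo reagent with a 15 min room-temperature incubation before luminescence measurement; AUC and Z-AUC summarize the normalized responses.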
# [5] = BET inhibitor-based combinations targeting novel dependencies in MECOM-rearranged (r) AML: HNT-34 cell line (AID 2202234); also: nearly all actives have a fitted effect of over 35% in size
# How it was run: as §2
# [6] = BET inhibitor-based combinations targeting novel dependencies in MECOM-rearranged (r) AML: AML-191 cell line (AID 2202236; also: nearly all actives have a fitted effect of over 35% in size)
# How it was run: as §1
# [7] = BET inhibitor-based combinations targeting novel dependencies in MECOM-rearranged (r) AML: AML-194 cell line (AID 2202237; also: nearly all actives have a fitted effect of over 40% in size)
# How it was run: as §1
# [8] = BET inhibitor-based combinations targeting novel dependencies in MECOM-rearranged (r) AML: UCSD-AML1 cell line (AID 2202235); also: nearly all actives have a fitted effect of over 40% in size
# How it was run: as §2
# Potency is read from the fitted curve at half-maximal effect.
# Cellular tumor antigen p53 (Homo sapiens), sequence (P04637 whole entry, looked up): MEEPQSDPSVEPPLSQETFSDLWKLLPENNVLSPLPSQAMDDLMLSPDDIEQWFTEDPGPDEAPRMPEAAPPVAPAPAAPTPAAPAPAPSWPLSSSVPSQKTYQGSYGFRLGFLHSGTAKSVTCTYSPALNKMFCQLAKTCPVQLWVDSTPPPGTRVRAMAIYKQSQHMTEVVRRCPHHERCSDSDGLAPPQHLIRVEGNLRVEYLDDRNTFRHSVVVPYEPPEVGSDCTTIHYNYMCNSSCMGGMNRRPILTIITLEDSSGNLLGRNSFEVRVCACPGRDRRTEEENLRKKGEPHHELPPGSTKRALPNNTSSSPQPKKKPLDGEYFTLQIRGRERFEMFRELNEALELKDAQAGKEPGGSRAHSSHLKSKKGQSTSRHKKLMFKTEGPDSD
Compound,activation [1],Potency [2],Potency [3],Potency [4],Potency [5],Potency [6],Potency [7],viability [2] [%],Potency [8],Potency [1]
CN1C(=O)c2sccc2N(C)c2nc(Nc3ccc(S(N)(=O)=O)cc3)ncc21,-6.75%,6610 nM (active),1660 nM (active),1050 nM (active),934 nM (active),3720 nM (active),2350 nM (active),,,
COc1cc(OC)c(C(=O)CCCN2CCCC2)c(OC)c1,-15.1% and 2.07%,,inactive,inactive,,inactive,inactive,98,inactive,
COc1cc2c(cc1OC)CC(=O)N(CCCN(C)C[C@H]1Cc3cc(OC)c(OC)cc31)CC2,-11.1%,,inactive,inactive,,inactive,inactive,111,inactive,
C[C@@H]1C[C@H]2[C@@H]3CCC4=CC(=O)C=C[C@]4(C)[C@@]3(F)[C@@H](O)C[C@]2(C)[C@@]1(O)C(=O)CO,-11.9%,,inactive,inactive,,,,112,inactive,
C[C@](Cc1c[nH]c2ccccc12)(NC(=O)OC1C2CC3CC(C2)CC1C3)C(=O)NC[C@H](NC(=O)CCC(=O)O)c1ccccc1 (stereo partly drawn),8.58%,,inactive,inactive,inactive,,inactive,110,,
O=C(NCCS(=O)(=O)c1ccc(C(F)(F)F)cn1)c1ccc(Cl)cc1,6.23%,,inactive,inactive,inactive,inactive,inactive,108,,
C[C@@H](NCc1cc2ccccc2[nH]1)c1cccc2ccccc12,-11%,16600 nM (active),14800 nM (active),18600 nM (active),10500 nM (active),13200 nM (active),8330 nM (active),,,
COc1cc([C@@H]2c3cc4c(cc3[C@H](O)[C@H]3COC(=O)[C@H]23)OCO4)cc(OC)c1OC,24.1%,37.2 nM (active),37.2 nM (active),41.7 nM (active),,37.2 nM (active),,,41.7 nM (active),
O=C(O)[C@@H](c1ccc(OCc2ccc3ccccc3n2)cc1)C1CCCC1,-11.6%,,inactive,13200 nM (active),,inactive,inactive,99.7,inactive,
O=C(Nc1cc(Cl)cc2c1[nH]c1cnccc12)c1cccnc1,15.9%,,inactive,inactive,,inactive,inactive,102,inactive,
O=C1NC(O)CCN1[C@@H]1O[C@H](CO)[C@H](O)[C@H]1O (stereo partly drawn),-10.6%,,inactive,inactive,inactive,inactive,inactive,115,,
Cc1cccc(-c2[nH]c(C(C)(C)C)nc2-c2ccc3c(c2)OCO3)n1,-10.9%,16600 nM (active),3720 nM (active),2950 nM (active),6610 nM (active),6610 nM (active),6610 nM (active),,,
C[C@@H](CN1CC(=O)NC(=O)C1)N1CC(=O)NC(=O)C1,-3.95% and 20.4%,,18600 nM (active),14800 nM (active),inactive,13200 nM (active),16600 nM (active),92.4,,
COc1ccc(C=Cc2cc(OC)c(OC)c(OC)c2)cc1NC(=O)[C@H](N)CO,7.98%,263 nM (active),296 nM (active),296 nM (active),,332 nM (active),296 nM (active),,372 nM (active),
CC(C(=O)O)c1ccc(-c2ccccc2)c(F)c1 (stereo not drawn),3.78%,,inactive,inactive,,inactive,inactive,111,inactive,
CCN1CCN(CC(=O)Nc2ccc(-c3cccc4c(=O)cc(N5CCOCC5)oc34)c3sc4ccccc4c23)CC1,-18.4%,8110 nM (active),2570 nM (active),1440 nM (active),,5740 nM (active),3230 nM (active),,2570 nM (active),
C[C@]12C=CC(=O)C=C1CC[C@@H]1[C@@H]2C(=O)C[C@@]2(C)[C@H]1CC[C@]2(O)C(=O)CO,-20.1% and 2.21%,,inactive,inactive,inactive,inactive,inactive,109,,
COc1ccc(-n2c(C)c([N+](=O)[O-])c3ccc(O)cc32)cc1,-5.31%,,inactive,5250 nM (active),,6610 nM (active),inactive,107,inactive,
O=C(Nc1ccc2[nH]nc(-c3ccncc3)c2c1)[C@@H]1CCN(CC(=O)N2CCN(c3ccc(-c4ncccn4)cc3)CC2)C1,4.47%,23500 nM (active),235 nM (active),1660 nM (active),,2090 nM (active),,,2630 nM (active),
CC(C)(Cc1ccc2ccccc2c1)NC[C@@H](O)COc1cccc(Cl)c1C#N,19.8%,18600 nM (active),16600 nM (active),16600 nM (active),16600 nM (active),10500 nM (active),10500 nM (active),,,
COc1c(C)c2c(c(O)c1C/C=C(\C)CCC(=O)O)C(=O)OC2,7.34%,1180 nM (active),1320 nM (active),742 nM (active),,1050 nM (active),1320 nM (active),,833 nM (active),
CC(C)(F)C[C@H](N[C@@H](c1ccc(-c2ccc(S(C)(=O)=O)cc2)cc1)C(F)(F)F)C(=O)NC1(C#N)CC1,-2.96%,,inactive,4680 nM (active),,inactive,,104,inactive,
O=C1C[C@@H](c2ccc(O)cc2)Oc2cc(O)cc(O)c21,-17.7%,,inactive,inactive,,inactive,inactive,109,inactive,
CCc1cc(-c2n[nH]c(C)c2-c2ccc3c(c2)OCCO3)c(O)cc1O,2.7%,14800 nM (active),18600 nM (active),4680 nM (active),14800 nM (active),,16600 nM (active),,,
O=C(/C=C/C#Cc1cccc(NS(=O)(=O)c2ccccc2)c1)NO,-10.1%,407 nM (active),574 nM (active),182 nM (active),,723 nM (active),910 nM (active),,645 nM (active),
CC(C)C[C@H](NC(=O)CNC(=O)c1cc(Cl)ccc1Cl)B(O)O,,105 nM (active),118 nM (active),148 nM (active),132 nM (active),166 nM (active),332 nM (active),,,17200 nM (active)
C[C@@H](Oc1cc(-n2cnc3ccc(CN4CCN(C)CC4)cc32)sc1C(N)=O)c1ccccc1C(F)(F)F,2.47%,105 nM (active),46.8 nM (active),105 nM (active),,93.4 nM (active),,,118 nM (active),
CN(C)c1ccc(C(=C2C=CC(=[N+](C)C)C=C2)c2ccc(N(C)C)cc2)cc1,-20.9%,1050 nM (active),1320 nM (active),662 nM (active),934 nM (active),1180 nM (active),934 nM (active),,,
